Pf growth 48h: P. falciparum growth inhibition at 48 hours (one generation); P. falciparum luciferase growth in erythrocytes, 48 h; Potency, µM (titrated, usually from 28.7 µM), for inactives: top-dose activity change, negative = inhibition, actives largely listed as inhibitors; hit rate 5.9% among 310,000; AID 504832; note: % is set by controls: 0 for no effect and ±100 for the full control effect
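A one-generation exposure of luciferase-tagged malaria parasites in RPMI 1640/Albumax erythrocyte culture, 37 C and 5% CO2. Inhibition is inferred from decreased luminescence after adding detection reagent.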
RE007 growth inh: less growth of the S. pombe RE007 Vpr strain | S. pombe RE007 Vpr strain, BacTiter-Glo ATP luminescence, 24 h | Potency, µM (doses to about 92.2 µM), without a hit: at the top dose activity change, negative = less growth, hits mostly inhibitors | hit rate 0.21% among 360,000; active = well fitted falling curve with a large enough effect; inconclusive = small, poorly fitted or top-dose-only effect; inactive = no such curve, though single readings can be large or run the other way; note: % is set by controls: 0 for no effect and ±100 for the full control effect; nearly all actives have a fitted effect of over 50% in size
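Fission yeast RE007 carrying one integrated HIV-1 vpr copy, seeded at OD 0.01 in PMG+AL medium with 23 nL pinned compound. Grown 24 h at 30 degrees; viability read by BacTiter-Glo luminescence after 5 min.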
NS1 function inh: blocks influenza NS1 protein function | hit rate 0.4% among 270,000 | Potency, µM (series often up to 46.1 µM), for inactives: top-dose activity, positive = more growth; calls by dose curve; note: actives are rising curves; nearly all actives have a fitted effect of over 50% in size
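Read-out: OD600 growth recovery of NS1-expressing budding yeast. Cells grown overnight at 30C in -URA glucose medium, washed, resuspended and diluted 1:100 in 2% galactose assay medium, pH 6.0. Same strain lacking NS1 served as positive control.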
Pf growth 96h: P. falciparum growth inhibition at 96 hour, primary screen for plastid delayed-death inhibitors; P. falciparum luciferase reporter growth, 96 h; Potency, µM (titrated, usually from 28.7 µM), without a hit: at the highest dose activity change, negative = inhibition, actives largely listed as inhibitors; hit rate 6.9% among 320,000; note: % is set by controls: 0 for no effect and ±100 for the full control effect
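Parasite growth measured via integrated firefly luciferase reporter in P. falciparum. Infected erythrocytes at 2% hematocrit, 0.05% parasitemia final were treated 96 hours at 37 C under 5% CO2, and luminescence was read.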
SARS PLP yeast: blocks SARS-CoV papain-like protease in a yeast assay; S. cerevisiae expressing SARS-CoV PLpro, growth rescue; Potency, µM (titrated, usually from 32.9 µM), without a hit: at the top dose activity, positive = growth rescue, usual class: activators; hit rate 0.19% among 330,000; AID 485353; calls by dose curve; note: 0% is about no effect; nearly all actives have a fitted effect of over 55% in size
* marks the source's active call; other numbers are inactive results; u = inconclusive; x = no result given; [ ] = another dose, or the depositor's remark. Compounds with a hit are over-represented: about 9.5% of the library has one in this group of screens. Unless noted, calls come from the whole dose curve; as a rule, active = well fitted inhibition curve with a large enough effect; inconclusive = small, poorly fitted or top-dose-only effect, or another doubt; inactive = no such curve, though single readings can be large or run the other way. Potency is the fitted concentration of half-maximal effect.

SMILES	Pf growth 48h	RE007 growth inh	NS1 function inh	Pf growth 96h	SARS PLP yeast
COc1ccc(N2CCN(c3cc(C(=O)NC4CCCCC4)ncn3)CC2)cc1OC	x	0.0%[18.4 µM]	x	x	x
C=CCOc1c(Br)cc(CNn2c(C)n[nH]c2=S)cc1OC	-9.5%	2.7%	26.8%	-27.6%	3.3%
OC(COc1ccc(CNCCc2ccccc2F)cc1)CN1CCCCC1 (stereo not given)	6.57µM*	-14.7%	2.4%	-11.7%	0.6%
CCCCC(=O)OCC(=O)[C@]1(O)Cc2c(O)c3c(c(O)c2[C@H](OC2CC(NC(=O)C(F)(F)F)C(O)C(C)O2)C1)C(=O)c1c(OC)cccc1C3=O (stereo not given in full)	3.38µM*	x	x	2.39µM*	x
Cc1c(C(=O)N2CCc3ccccc3C2)oc2ccccc12	43.8%	3.1%	-32.6%	2.2%	6.1%
O=C(NCc1ccc(F)cc1)C1CCN(S(=O)(=O)c2ccc(Br)s2)CC1	9.28µM*	-1.2%	-2.7%	u	-2.2%
CCCCN(C(=O)c1cccc2c(=O)c(C)c(-c3ccccc3)oc12)c1ccccc1	u	3.5%	-40.4%	4.15µM*	-38.7%
CCCCOCCCNC(=O)C[C@@H]1C[C@@]2(C(=O)OC)CC(C)(C)CC=C2N(Cc2ccccc2)C1=O	x	-4.2%	x	x	x
Cc1cc(C)nc(-n2nc(C)cc2NC(=O)CN2CCCC2)n1	u	3.8%	3.7%	u	0.8%
CCC1(C(=O)c2ccccc2)C(c2ccc([N+](=O)[O-])cc2)C1(C(=O)OC)C(=O)OC (stereo not given)	13.1µM*	x	3.5%	17.5%	-42.7%
COc1cc2cc(C(c3nnnn3C3CCCCC3)N(C)C3CCCCC3)c(=O)[nH]c2cc1OC (stereo not given)	5.86µM*	5.5%	-39.2%	-26.7%	6.9%
O=C(CSc1nc2nn(-c3ccccc3)c(=O)c-2c2n1CCCCC2)Nc1ccc(OC(F)F)cc1	x	-23.4%	x	x	-3.3%
Nc1nonc1-n1nnc(C(=O)N/N=C/c2ccccc2Cl)c1COc1ccc(F)cc1	2.0%	12.8%	2.3%	14.4%	-0.5%
O=C(N/N=C/c1cccc([N+](=O)[O-])c1)c1cc(-c2ccccc2)nc2ccccc12	0.0%	5.0%	4.0%	u	-5.2%
COc1cc(CN2CCN(S(=O)(=O)c3ccc(NC(C)=O)cc3)CC2)cc(OC)c1O	-0.8%	-11.8%	-8.7%	14.2%	-8.4%
C/C(=N/O)[C@@H]1C[C@H](CC(=O)O)C1(C)C	x	x	0.0%	x	x
Cc1ccc(NC(=O)CSc2nc3c([nH]c4ccccc43)c(=O)n2C)cc1	32.2%[1.15 µM]	3.8%	-2.8%	67.6%[1.15 µM]	0.6%
COCCNC(=O)CN(Cc1ccc(F)cc1)C(=O)CCC(=O)Nc1nccs1	44.9%	-7.9%	-9.5%	u	4.0%
O=C1CC(c2c[nH]c3ccccc23)C(=O)N1c1ccccc1 (stereo not given)	11.0%	-2.7%	6.2%	7.38µM*	5.7%
COc1ccccc1NC(=O)c1ccc(NC(=O)COC(=O)C(C)C)cc1	7.38µM*	-9.9%	-13.1%	6.57µM*	-13.0%
Cc1ccc(Nc2nc(-c3sc(NC(=O)c4ccco4)nc3C)cs2)cc1	9.28µM*	5.2%	u	u	1.6%
Cc1ccc(S(=O)(=O)Nc2ccc(NC(=O)Nc3cccc(C(F)(F)F)c3)cc2)cc1	13.1µM*	10.9%	-4.8%	u	24.5%
CC(C)Oc1ccc(S(=O)(=O)N2CCCCC2)cc1NC(=O)C1=NN(c2ccccc2)C(=O)CC1	x	-2.1%	x	x	x
CCN(CC(=O)NCc1cccs1)C(=O)c1ccc(OC)c(OC)c1	0.7%	-16.0%	x	15.3%	-2.0%
CC1CCN(C(=O)c2ccc3c(c2)C(=O)c2ccccc2-3)CC1	x	4.9%	x	x	x
SMILES	Pf growth 48h	RE007 growth inh	NS1 function inh	Pf growth 96h	SARS PLP yeast
Cc1ccc2nc(-c3ccccc3)cc(C(=O)Nc3cccnc3)c2c1	2.08µM*	3.3%	x	1.65µM*	5.3%
O=C(CN1C(=O)NC(Cc2c[nH]c3ccccc23)C1=O)Nc1cccc(S(=O)(=O)N2CCOCC2)c1 (stereo not given)	u	3.7%	1.5%	9.28µM*	-0.7%
CN(Cc1ccc(F)cc1)C(=O)CCc1nnc(-c2ccccc2)o1	13.2%	-2.4%	-6.4%	8.28µM*	-0.3%
COc1cc(CN2CCCCCC2)cc(OC)c1OC	7.0%	-10.6%	-8.7%	35.3%	2.7%
C=CCn1c(SCC(=O)NC2CCCC2)nnc1-c1ccncc1	3.8%	18.5%	-3.4%	u	-3.8%
CCSc1nc(N2CCOCC2)c2c(c1C#N)CC(C)(C)N(C)C2	x	1.8%	9.3%	5.22µM*	-1.3%
CCOC(=O)c1cocc1C(=O)O	x	14.9%	x	x	x
Brc1cccc(C=Nc2cccc3ncccc23)c1	x	-13.5%	x	x	x
CCOc1ccc(S(=O)(=O)NCc2ccc(F)cc2)c2cccnc12	-0.3%	20.6%	-6.6%	6.57µM*	-1.9%
O=C(NNC(=S)NC(=O)C12CC3CC(CC(C3)C1)C2)c1ccncc1	3.29µM*	u	-62.5%	3.29µM*	-35.1%
COc1ccc2c(c1)cc(C(=O)N[C@H](C(=O)N1CCC(C(=O)O)CC1)C(C)C)n2C	-10.2%	-8.5%	2.2%	5.0%	-0.7%
Cc1cc(N2CCN(S(=O)(=O)c3ccccc3)CC2)nc2c(C)cccc12	-6.8%	13.1%	9.2%	13.1µM*	3.6%
CCOC(=O)c1cnc(N(C)C)nc1SC(=N)N	x	x	-3.5%	x	x
COc1ccc(S(=O)(=O)NNC(=O)C23CC4CC(CC(C4)C2)C3)cc1[N+](=O)[O-]	18.7%	-13.0%	x	-1.6%	-2.5%
CCCCCCCCn1ccc(=N)cc1	0.37µM*	3.9%	-5.5%	u	-2.9%
Cc1ccc(-n2c(-c3cccs3)nc3nc4ccccc4nc32)cc1	1.0%	x	11.4%	2.94µM*	15.7%
CN(Cc1ccccc1)C(=O)c1ccc2sc([C@H]3C[C@H](O)[C@@H](CO)O3)nc2c1	x	13.4%[18.4 µM]	x	x	x
Cc1cccc(C2NC(c3cccc(C)c3)C(C)C(=O)C2C)c1 (stereo not given)	u	-10.0%	3.9%	0.4%	-2.7%
CC(C)(C)C(=O)c1c(N)[nH]c(C(=O)c2ccccc2)c1-c1cc2ccccc2nc1Cl	x	44.9%	x	x	x
COCCCNC(=O)c1ccc2c(c1)ncn2-c1ccc(C)cc1C	11.7µM*	10.0%	-7.9%	0.4%	-2.2%
COc1ccc(OC)c(Cc2nnc(CCC(=O)NC3C4CC5CC(C4)CC3C5)o2)c1 (stereo not given)	10.4µM*	1.1%	-9.8%	0.2%	0.7%
CCc1nc2ccccc2c(NC(=O)CN2CCC(C)CC2)c1C	-7.2%	-13.7%	-6.2%	7.38µM*	5.5%

Bioassay records (PubChem)
